Holding throughout (type): functional
Test [1] has as its system Plasmodium falciparum. The test is described as follows: GSK_TCMDC: Inhibition of Plasmodium falciparum 3D7 in whole red blood cells, using parasite LDH activity as an index of growth. Test compounds present at 2uM.
Test [2] relates to Plasmodium falciparum. Briefly: GSK_TCMDC: Inhibition of Plasmodium falciparum Dd2 in whole red blood cells, using parasite LDH activity as an index of growth. Test compounds present at 2uM.
Another test has as its system HepG2. Briefly: GSK_TCMDC: Percent inhibition of human HepG2 cell line. Test compounds present at 10uM.

Molecules are shown by their SMILES.

Take `NC(=O)c1ccc(-n2cnc3cc(F)ccc32)cc1OCc1ccccc1C(F)(F)F.NC(=O)c1ccc(-n2cnc3ccc(F)cc32)cc1OCc1ccccc1C(F)(F)F`: the Inhibition in the test on Plasmodium falciparum [1] was found to be 97%; with Plasmodium falciparum [2], 93%; in the test on HepG2, 55%.

Consider `COc1ccc2nc(C)cc(Nc3ccc(Oc4ccc5ccccc5c4Cl)c(Cl)c3)c2c1`, for which the Inhibition is recorded as 100% with Plasmodium falciparum [1], 98% in the test on Plasmodium falciparum [2] and 32% in the test on HepG2.

`O=C(CCc1cccc(O)c1)NCC(NCCCNc1cc(=O)c2ccccc2[nH]1)c1cc(Br)cc(Br)c1` (stereo unspecified): the Inhibition in the test on Plasmodium falciparum [1] is 86%; with Plasmodium falciparum [2], 37%; in the test with HepG2, 0%.

Regarding `CC(Oc1cc(-n2cnc3ccc(NC(=O)CCN4CCCCC4)cc32)sc1C(N)=O)c1ccccc1Cl` (stereo unspecified), the Inhibition with Plasmodium falciparum [1] is listed as 99%; in the test with Plasmodium falciparum [2] it was 98%; with HepG2 it was 95%.

Take `O=S(=O)(c1cc(Cl)ccc1Cl)N1CCCCC(c2ccc(C(F)(F)F)cc2)=N1`: the Inhibition amounted to 87% in the test with Plasmodium falciparum [1], 68% in the test on Plasmodium falciparum [2] and 15% in the test with HepG2.

`O=C(N[C@H]1CCN(Cc2ccc(OCCN3CCNCC3)c(Br)c2)C1)c1ccc(Cl)c(Cl)c1.O=C(O)C(F)(F)F`: the Inhibition amounted to 100% in the test on Plasmodium falciparum [1], 36% with Plasmodium falciparum [2] and 69% in the test on HepG2.

For the compound `O=C(O)C(F)(F)F.c1cc(CN2CCN(c3ccncc3)CC2)cc(-c2ccc(-c3nc4ccccc4[nH]3)cc2)c1`, the Inhibition in the test with Plasmodium falciparum [1] is on record as 100%; in the test with Plasmodium falciparum [2], 100%; in the test with HepG2, 60%.

The term Inhibition denotes the percentage by which the read-out fell short of the control. A high value points to a strong effect.
